Compound activity deposited in PubChem BioAssay by National Center for Advancing Translational Sciences (NCATS).
PINK1 expr mod – changes PINK1 expression. PINK1 immunofluorescence, high-content cytometry, 24 h. Potency, µM (doses to about 76.6 µM), hits mostly activators. actives 0.2% (n = 410,000). AID 624263; active = well fitted activation curve with a large enough effect; inconclusive = small, poorly fitted or top-dose-only effect; cell line not stated here; note: nearly all actives have a fitted effect of over 65% in size
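Readout is PINK1 immunofluorescence, quantified alongside mitochondrial, cell and nuclear markers by laser-scanning microplate cytometry. Cells from a stable line were exposed to compound titrations (5 concentrations) for 24 hours, with CCCP controls.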
IDH1 R132H inh – blocks human mutant IDH1 R132H enzyme; O75874; IDH1-R132H enzyme, NADPH consumption, diaphorase/resazurin fluorescence; Potency, µM (titrated, usually from 76.6 µM), actives largely listed as inhibitors; actives 0.093% (n = 390,000); AID 602179; note: nearly all actives have a fitted effect of over 65% in size
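IDH1-R132H (0.5 ug/mL) preincubated 30 min with compound, then NADPH (0.016 mM) and alpha-KG (2 mM) added; 80 min at RT, pH 7.5. Remaining NADPH coupled via diaphorase/resazurin to fluorescence (540/590 nm); concentration-response curves normalized to no-enzyme control.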
Vif-A3G inh – Vif-A3G binding inhibition. AID 602310. actives 0.076% (n = 410,000). HeLa A3G-eYFP + Vif (tagged APOBEC3G with the HIV-1 protein that degrades it), YFP fluorescence, overnight. Potency, µM (top dose mostly 46.1 µM), most hits filed as inhibitors; note: nearly all actives have a fitted effect of over 60% in size
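Read-out is eYFP fluorescence (Ex 488/Em 500-530) from Vif-expressing HeLa A3G-eYFP cells; more signal means A3G escaped Vif-mediated degradation. Cells plated overnight, compound pinned in, incubated overnight at 37 deg C.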
PTHR1 agonist – activates the human parathyroid hormone receptor PTHR1; Q03431; HEK293 GP2 PTHR1 cells, GloSensor cAMP luminescence, 1 h; Potency, µM (highest dose often 115 µM), most hits filed as activators; actives 0.075% (n = 410,000); AID 743266; note: nearly all actives have a fitted effect of over 55% in size
Target sequence (Q03431 whole entry, looked up): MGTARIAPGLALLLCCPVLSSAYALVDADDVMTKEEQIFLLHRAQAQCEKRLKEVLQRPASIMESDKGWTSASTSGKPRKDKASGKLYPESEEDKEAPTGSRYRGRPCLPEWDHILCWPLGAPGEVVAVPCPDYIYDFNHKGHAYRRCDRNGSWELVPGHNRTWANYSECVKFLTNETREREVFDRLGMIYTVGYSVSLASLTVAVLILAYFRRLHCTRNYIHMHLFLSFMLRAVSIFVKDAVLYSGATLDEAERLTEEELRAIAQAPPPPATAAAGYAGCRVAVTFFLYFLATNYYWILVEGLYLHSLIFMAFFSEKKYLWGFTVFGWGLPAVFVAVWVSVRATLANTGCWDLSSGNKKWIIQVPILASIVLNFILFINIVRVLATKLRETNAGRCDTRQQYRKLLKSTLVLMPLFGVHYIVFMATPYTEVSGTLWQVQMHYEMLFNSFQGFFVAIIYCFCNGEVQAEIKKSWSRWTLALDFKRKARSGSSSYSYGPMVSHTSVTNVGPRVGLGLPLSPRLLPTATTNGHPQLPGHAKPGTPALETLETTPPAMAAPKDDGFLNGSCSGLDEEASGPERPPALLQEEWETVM
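HEK-293-derived GP2 cells expressing PTHR1 and a GloSensor cAMP reporter, 3,000/well, plated overnight, given luciferin plus IBMX (each 0.5 mM as added) for 1 h at 37 °C, then compound for 1 h at 37 °C. Luminescence was read after 15 min at room temperature.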
LDHA inh – blocks human lactate dehydrogenase A; P00338; purified LDHA, NADH/diaphorase-resazurin fluorescence; stronger effect = lower value; activity change, % (values are at about 110 or 230 µM); actives 0.15% (n = 480,000); in the data active = activity change below about -30%; inconclusive = mostly about -25% to -30%
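Human LDH5 at 2 nM final in Tris HCl pH 7.4 with 0.06 mM NADH and 0.2 mM pyruvate, reacted 5 minutes at room temperature. Remaining NADH coupled via diaphorase/resazurin; resorufin fluorescence read at 0 and 20 minutes, normalized to enzyme-free and DMSO wells.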
Vif-APOBEC3F blk – blocks the Vif interaction with APOBEC3F. HeLa A3F-eYFP + Vif (tagged APOBEC3F with the HIV-1 protein that degrades it), YFP fluorescence increase. Potency, µM (series often up to 46.1 µM). AID 602313. actives 0.2% (n = 390,000); note: nearly all actives have a fitted effect of over 65% in size
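Fluorescence increase (Ex 488/Em 500-530) after overnight compound treatment at 37 deg C flags inhibition of Vif-driven A3F-eYFP loss in stable HeLa A3F-eYFP/Vif cells seeded overnight beforehand.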
Numbers stand for hits; . = inactive; ? = inconclusive; / = not tested or not shown; ! = not active in a repeat. Hits are enriched below; roughly 0.59% of the tested compounds scored in any of these assays. Unless noted, calls come from the whole dose curve; as a rule, active = well fitted curve in the direction sought with a large enough effect; inconclusive = small, poorly fitted or top-dose-only effect, or another doubt; inactive = no such curve, though single readings can be large; an effect the other way counts as inactive or inconclusive.

SMILES	PINK1 expr mod	IDH1 R132H inh	Vif-A3G inh	PTHR1 agonist	LDHA inh	Vif-APOBEC3F blk
COc1ccc(-c2cc(C(=O)N3CCCC3)c3ccccc3n2)c(OC)c1	/	/	/	/	.	/
CC(C)N1CCc2c(sc(NC(=O)c3cc4cc([N+](=O)[O-])ccc4s3)c2C(N)=O)C1	.	.	8.9µM	.	.	?
COc1cnn(-c2ccccc2)c(=O)c1N(C)C	13µM	.	.	.	.	.
CCOC(=O)CN1C(=O)C2Cc3ccccc3CN2C1=S (stereo not drawn)	.	?	.	.	-31	.
CN1C(=O)/C(=C/c2ccccc2OCc2ccccc2)NC1=S	.	.	.	.	.	.
N[C@@H](Cc1cc(I)c(Oc2ccc(O)c(I)c2)c(I)c1)C(=O)O	.	?	.	?	-35!	.
O=C(Nc1ncc([N+](=O)[O-])s1)c1ccc2c(c1)OCO2	?	.	.	.	.	.
CCCc1oc(C(=O)O)cc1CN	/	.	.	18µM	.	.
CC(C)=CCNc1ncnc2c1c(C#N)cn2C1OC(CO)C(O)C1O (stereo not drawn)	.	.	.	.	-52.5	.
CCCOc1ccc(C(N)=O)cc1	/	/	/	/	.	/
Cn1c(N)c(-c2ccccc2)c2ccc([N+](=O)[O-])cc2c1=O	.	.	8.9µM	.	.	?
COc1ccc(-n2[nH]c(C)c(Cc3ccccc3Cl)c2=O)cc1	/	/	/	/	.	/
Cc1ccc(NC(=O)COc2cccc(/C=C3\SC(=S)N(CCC(=O)O)C3=O)c2)cc1Cl	.	.	.	.	-36	.
CC(C)C(OC(=O)c1nsc(Cl)c1Cl)C(=O)NCC1CCCO1 (stereo not drawn)	.	.	.	50µM	.	.
Cc1cc(Cl)ccc1NC(=O)CCC(=O)N/N=C/c1cc([N+](=O)[O-])ccc1O	.	.	.	.	.	.
O=C(NNC(=S)Nc1ccc(F)cc1)c1cccc([N+](=O)[O-])c1	.	.	.	.	.	.
COc1ccc(-c2nc3c(c(SCC(=O)Nc4ccc(OC)cc4OC)n2)COC(C)(C)C3)cc1	/	/	/	/	.	/
C=CC[n+]1ccc(/C=C2\C=Cc3cc(C)ccc3N2CC)c2ccccc21	3.2µM	.	.	.	.	.
COc1ccc(NC(=O)CCSc2nnc3scc(-c4ccccc4)n23)cc1	/	/	/	/	.	/
O=C(c1ccccc1)c1c2c(cc3sc4ccccc4[n+]13)-c1cccc3cccc-2c13	?	?	6.3µM	.	.	?
O=C(NNC1=C(C(=O)C(F)(F)F)CCC1)c1cccc(O)c1	.	.	.	.	.	.
COc1ccccc1Nc1nc(-c2ccc3c(c2)CCC(=O)N3)cs1	/	/	/	/	-31	/
Cc1ccc(C)c2c1c1ccccc1n2C	.	.	.	.	.	.
CCN(CCC#N)Cc1ccc(Br)s1	/	/	/	/	.	/
CC(C)OC(=O)C1=C(N)OC2=C(C(=O)CC(C)(C)C2)C1c1ccc(Cl)cc1 (stereo not drawn)	/	/	/	/	.	/
SMILES	PINK1 expr mod	IDH1 R132H inh	Vif-A3G inh	PTHR1 agonist	LDHA inh	Vif-APOBEC3F blk
O=C1CCCc2c1cc(-c1ccccc1)n2-c1ccc(O)cc1	.	.	.	.	.	.
O=C(Nc1nc(-c2ccc(Cl)s2)cs1)C1CC1	/	/	/	/	-34	/
CN1CCN(C2=CC3=CC(=C(C#N)C#N)CCC3CC2)CC1 (stereo not drawn)	?	.	.	.	.	.
CC(C)N1CCC(NC(=O)CC23CC4CC(CC(C4)C2)C3)CC1	/	/	/	/	.	/
Cc1ccc(S(=O)(=O)N=Nc2c(O)[nH]c3ccccc23)cc1	.	46µM	.	.	.	.
CC1=NOC(=O)/C1=C\c1ccc(-c2cccc(Cl)c2)o1	.	37µM	?	.	.	.
O=[N+]([O-])c1ccc2[nH]c(O)c(N=Nc3ccc(F)cc3)c2c1	28µM	.	.	.	.	.
O=C1C(Cl)=C(NCCc2ccccc2)C(=O)c2ccccc21	.	.	12.6µM	.	.	8.91µM
CN1C(=O)COc2ccc(NC(=O)C(=O)NC3CCCCCC3)cc21	/	/	/	/	.	/
CCc1cc(CC)n(-c2nc3c(c(=O)n(CC(N)=O)c(=O)n3C)n2CC)n1	/	/	/	/	.	/
O=C(N/N=C/c1cc([N+](=O)[O-])ccc1O)c1c[nH]c2ccccc12	35µM	.	.	.	.	.
Cc1cccc(C(=O)NNC2=C(C(=O)C(F)(F)F)CCC2)c1O	15.8µM	.	.	.	.	/
CC(C)COc1ccc(CN)cc1	/	/	/	/	.	/
Cc1ccc(NC(CNS(=O)(=O)c2ccc(Cl)cc2)c2ccccc2)cc1 (stereo not drawn)	.	.	.	.	.	.
CCOc1cccc(-c2cc(C(=O)OC)c3ccccc3n2)c1	/	/	/	/	.	/
Cc1cc(C(=O)O)ccc1-c1ccc(C=C(C#N)C#N)o1	/	/	/	/	.	/
CCCNC(=O)C(C)NC(=O)c1cc(=O)[nH]c2ccccc12 (stereo not drawn)	/	/	/	/	.	/
CCOC(=O)/C(=N/Nc1ccccc1)c1csc(Nc2ccccc2)n1	11.2µM	.	.	.	.	.
CC(C)(C)NC(=O)COC(=O)c1cc(=O)c2ccccc2o1	/	/	/	/	.	/
O=C1c2[nH]nc(-c3ccccc3O)c2C(c2cccc(O)c2)N1Cc1ccco1 (stereo not drawn)	.	.	.	.	.	.
C=CCSc1nc2sc3c(c2c(=O)n1CC)CCC3	.	.	.	.	.	22.4µM
CC(=O)Cc1nsc(NC(=O)c2ccc(-c3cc(C(F)(F)F)ccc3Cl)o2)n1	5µM	.	.	.	.	.
COc1ccc(N(C(=O)Cc2cccs2)C(C(=O)NC2CCCC2)c2ccncc2)cc1 (stereo not drawn)	.	.	.	.	.	.
CC1=CC(=C(c2ccc(N)cc2)c2ccc(N)cc2)C=CC1=N	16µM	/	.	/	.	/
OCC1OC(n2cnc3c(NO)ncnc32)C(O)C1O (stereo not drawn)	.	/	.	/	.	/
CN(C)c1ccc(/C=C/c2ccnc3ccccc23)cc1C=O	.	/	7.1µM	/	.	/
